PKM2 act – qHTS Assay for Activators of Human Muscle isoform 2 Pyruvate Kinase; Pyruvate kinase PKM (Homo sapiens), P14618; purified PKM2, Kinase-Glo ATP luminescence, activation; response scale: 0% is enzyme alone, no compound; Potency, µM (series often up to 57.5 µM), without a hit: top-dose activation, usual class: activators; 260,000 tested, 0.34% active; AID 1631, 2009; further: potency means the concentration at half of the fitted maximal effect; on the % scale 0 is the no-effect control and ±100 the full control effect; nearly all actives have a fitted effect of over 55% in size
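Purified hPK-M2 (>95% pure) converted ADP (0.1 mM final) to ATP with 0.5 mM PEP in 50 mM imidazole pH7.2, KCl, MgCl2, Tween 20, BSA; 1 h at room temperature. ATP detected by Kinase-Glo luminescence.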
GALK inh – qHTS Assay for Inhibitors of Human Galactokinase (GALK); Potency, µM (titrated, usually from 57.5 µM), without a hit: top-dose activity change, negative = inhibition, usual class: inhibitors; P51570; AID 1868, 2009; 270,000 tested, 0.007% active; Purified GALK, Kinase-Glo residual ATP luminescence; further: potency means the concentration at half of the fitted maximal effect; on the % scale 0 is the no-effect control and ±100 the full control effect
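Human GALK (5 nM) with 35 uM ATP and 100 uM galactose in 20 mM HEPES pH 8.0, 5 mM MgCl2, 60 mM NaCl, 1 mM DTT, 0.01% BSA. After 1 h at room temperature, leftover ATP was read by Kinase-Glo Plus luminescence.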
Tb PFK inh-1 – qHTS Assay to Find Inhibitors of T. brucei phosphofructokinase; 330,000 tested, 0.17% active; T. brucei PFK, ADP-Glo luminescence; ATP-dependent 6-phosphofructokinase (Trypanosoma brucei brucei), O15648; AID 485367, 2010; Potency, µM (titrated, usually from 57.5 µM), for the others: top-dose activity, negative = inhibition, most hits filed as inhibitors;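 further: potency means the concentration at half of the fitted maximal effect; 0% = uninhibited 1x PFK enzyme wells and -100% = no-enzyme wells; nearly all actives have a fitted effect of over 60% in size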
Target sequence (O15648 whole entry, looked up): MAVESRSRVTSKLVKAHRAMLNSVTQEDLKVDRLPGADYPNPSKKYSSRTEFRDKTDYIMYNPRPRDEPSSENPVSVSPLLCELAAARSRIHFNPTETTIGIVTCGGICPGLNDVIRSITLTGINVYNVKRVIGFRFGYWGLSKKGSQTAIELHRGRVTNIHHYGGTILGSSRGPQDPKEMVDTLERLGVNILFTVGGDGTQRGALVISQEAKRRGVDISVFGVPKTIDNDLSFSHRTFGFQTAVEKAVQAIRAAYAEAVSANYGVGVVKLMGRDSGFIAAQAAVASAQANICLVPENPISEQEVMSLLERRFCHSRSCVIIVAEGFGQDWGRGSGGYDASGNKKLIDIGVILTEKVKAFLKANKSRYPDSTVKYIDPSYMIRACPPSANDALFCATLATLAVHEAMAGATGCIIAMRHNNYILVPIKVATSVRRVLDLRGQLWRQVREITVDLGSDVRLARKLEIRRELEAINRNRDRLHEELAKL
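1.25 nM PFK with 0.5 mM F6P and 0.1 mM ATP in 0.1 M TEA pH 8.0, 5 mM MgCl2, incubated 45 min at room temperature; ADP measured by ADP-Glo luminescence; compounds titrated up to 57 uM.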
KinaseGlo FLuc – Counterscreen for Luciferase (Kinase-Glo TM) Inhibition | Potency, µM (top dose mostly 38.3 µM), inactives show at the highest dose activity change, negative = inhibition, actives largely listed as inhibitors | Kinase-Glo luciferase, ATP luminescence, 8 min | 200,000 tested, 0.28% active | AID 1379, 2008; further: potency means the concentration at half of the fitted maximal effect; on the % scale 0 is the no-effect control and ±100 the full control effect; nearly all actives have a fitted effect of over 60% in size
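Kinase-Glo luciferase light output from ATP and luciferin was measured with 10 uM ATP, within the enzyme's linear range. Buffer: 50 mM imidazole pH 7.2, 50 mM KCl, 7 mM MgCl2, 0.01% Tween 20, 0.05% BSA; luminescence read after 8 min at ambient temperature.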
CBFb-RUNX1 inh – qHTS Assay for Compounds Blocking the Interaction Between CBF-beta and RUNX1 for the Treatment of Acute Myeloid Leukemia; AlphaScreen CBFb-His/RUNX1-biotin binding, biochemical; Potency, µM (series often up to 59.8 µM), for the others: top-dose activity, negative = inhibition, usual class: inhibitors; 230,000 tested, under 10 active; further: % of control where 0% means no effect
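AlphaScreen binding: CBFb-His and RUNX1-biotin (30 nM each) preincubated 20 min, compound added for 15 min, then nickel and streptavidin beads for 90 min, all at room temperature. Disruption of the interaction by any mechanism counts as activity.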
TbPFK ATP – Tb PFK orthogonal confirmatory assay using ATP depletion (Kinase-Glo Plus) as an alternative measure of Tb PFK activity: Hit Validation; shares compounds with Tb PFK inh-1; AID 504636, 2011; Potency, µM (series often up to 57.5 µM), inactives show top-dose inhibition; 1,100 tested, 47% active; Tb PFK enzyme, ATP depletion, Kinase-Glo Plus luminescence; calls by dose curve; further: potency means the concentration at half of the fitted maximal effect; nearly all actives have a fitted effect of over 60% in size
Tb PFK inh-2 – Inhibitors of T. brucei phosphofructokinase: Hit Validation | shares compounds with Tb PFK inh-1 | purified T. brucei PFK, ADP-Glo luminescence, 45 min | Potency, µM (titrated, usually from 57.5 µM), inactives show top-dose activity change, negative = inhibition, most hits filed as inhibitors | 1,100 tested, 41% active | AID 504637, 2011;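 further: potency means the concentration at half of the fitted maximal effect; plate controls were full PFK enzyme control for no effect and no enzyme control for full effect; nearly all actives have a fitted effect of over 60% in size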
Numbers without * were called inactive; u = inconclusive; x = not tested or not shown; [ ] = remark or other dose. An excerpt weighted towards active compounds, which were near 0.56% of everything screened. Unless noted, the call rests on the fitted dose curve; in most records, active means well fitted curve in the direction sought with a large enough effect; inconclusive means small, poorly fitted or top-dose-only effect, or another doubt; inactive means no such curve, though single readings can be large; an effect the other way counts as inactive or inconclusive.

SMILES	PKM2 act	GALK inh	Tb PFK inh-1	KinaseGlo FLuc	CBFb-RUNX1 inh	TbPFK ATP	Tb PFK inh-2
O=C(COc1ccc(Cl)cc1Cl)Nc1cccnc1	-3.5%	-0.6%	u	-2.7%	2.1%	u	u
Cc1noc(NS(=O)(=O)c2ccc(NC(=O)c3cnc4scc(C)n4c3=O)cc2)c1C	-10.0%	2.0%	u	-4.1%	5.5%	-27.8%	u
Cc1cc(/C=C2\C(=O)NC(=O)N(c3ccc(Cl)cc3)C2=O)c(C)n1-c1sc2c(c1C#N)CCCC2	25.7%	-5.6%	0.0%	1.1%	-18.1%	x	x
CCC(C)(C)O	x	x	x	x	-1.7%	x	x
O=C(Cc1ccc(Br)cc1)N/N=C/c1ccc(-c2cccc(C(=O)O)c2)o1	8.0%	-4.4%	10.7µM*	x	-2.8%	10.7µM*	12µM*
Nn1c(SCC(=O)Nc2cccnc2Cl)nnc1-c1ccccc1	x	x	u	x	x	9.53µM*	10.7µM*
O=C1CCC/C(=N/NC(=O)c2cc(NS(=O)(=O)c3cccs3)cc(NS(=O)(=O)c3cccs3)c2)C1	2.7%	2.0%	u	x	-1.5%	21.3µM*	u
Cc1nc2ccccc2n1CC(=O)c1ccc(O)c(O)c1	x	x	30.1µM*	x	x	u	u
Cc1ccc(NC(=O)COc2ccc(Cl)cc2Cl)cc1S(=O)(=O)N1CCOCC1	x	x	u	x	x	u	u
CC[C@@H]1CN2CCc3cc(OC)c(OC)cc3[C@H]2C[C@@H]1C[C@H]1NCCc2cc(OC)c(OC)cc21	x	x	x	-1.2%[17.1 µM]	13.0%[21.7 µM]	x	x
O=C1c2ccccc2C(=O)N1SC1CCCCC1	u	-4.0%	u	-0.3%	0.6%	9.53µM*	15.1µM*
O=C(O)CCNC(=O)c1ccc(NC(=O)Cc2ccc(Cl)cc2)cc1	0.9%	-1.1%	u	0.5%	1.1%	u	u
COc1cc2c(cc1OC)CN(c1ccc([N+](=O)[O-])c(C(F)(F)F)c1)CC2	1.6%	-1.4%	u	0.8%	-11.9%	u	u
C(CCOCC1CO1)COCC1CO1 (stereo unspecified)	x	x	x	x	7.5%[21.7 µM]	x	x
CCSCC[C@H](N)C(=O)O	x	x	x	-2.1%[7.66 µM]	x	x	x
Cc1ccc(NC(=O)C2=C(c3ccccc3)S(=O)(=O)CCS2(=O)=O)cc1	x	10.4%	u	0.2%	4.6%	-25.2%	u
CN(C)CCCNc1c2c(nc3ccc(Cl)cc13)CCCC2	x	x	x	1.8%[7.66 µM]	x	x	x
CN1CCN(C(=S)C(=O)Nc2ccc(Br)cc2)CC1	-0.5%	-1.8%	12µM*	2.4%	-9.3%	7.57µM*	12µM*
CCNC(=O)C1CCCc2c1[nH]c1ccc(Cl)cc21 (stereo unspecified)	-0.3%	-0.1%	u	-2.8%	0.9%	12µM*	21.3µM*
COC(=O)COc1ccc(Cl)cc1Cl	x	x	x	-0.5%	x	x	x
Cc1coc2c1CCC(C)C2 (stereo unspecified)	x	x	x	x	7.0%[21.7 µM]	x	x
CC(=O)O[C@H]1CC[C@H]2[C@@H]3CCC4=C[C@@H](C5SCCS5)[C@H](OC(C)=O)C[C@]4(C)[C@H]3CC[C@@]12C	x	x	x	-6.0%[7.66 µM]	x	x	x
NC[C@@H](Cc1ccccc1)P(=O)(O)O	x	x	x	-4.6%[7.66 µM]	x	x	x
CC(C)=CCCN1CCC(NC(=O)C(O)(c2ccccc2)C2CCCC2)CC1 (stereo unspecified)	x	x	x	x	4.9%	x	x
COc1ccc(S(=O)(=O)N2CCOCC2)cc1NC(=O)COC(=O)Cc1ccccc1	x	x	-1.2%	x	x	x	x
SMILES	PKM2 act	GALK inh	Tb PFK inh-1	KinaseGlo FLuc	CBFb-RUNX1 inh	TbPFK ATP	Tb PFK inh-2
C[C@H](CC(C#N)(c1ccccc1)c1ccccc1)N1CCCCC1	x	x	x	-2.4%[7.66 µM]	x	x	x
COC(=O)c1cccc(NC(=S)Nc2ccc(Cl)c(Cl)c2)c1	5.2%	0.2%	12µM*	x	3.6%	26.9µM*	u
CC(=O)[C@H]1[C@H]([C@H](O)[C@H](O)CO)O[C@](O)(C(=O)O)C[C@@H]1O	x	x	1.69µM*	x	x	u	-16.2%
O=C(O)C(C(=O)O)P(=S)(S)c1ccccc1 (stereo unspecified)	x	x	x	-1.1%[7.66 µM]	x	x	x
c1cc(CN2CCCC3(CCNCC3)C2)ccn1	x	x	x	-3.1%	x	x	x
CC1CN(S(=O)(=O)c2cc(C(=O)NCc3ccncc3)ccc2Cl)CC(C)O1 (stereo unspecified)	x	x	u	x	x	u	u
OCCNC(=S)Nc1ccc(Cl)c(Cl)c1	0.6%	-0.5%	u	2.2%	-4.8%	u	u
COC(=O)[C@H]1[C@H](c2ccccc2)C(=O)[C@@]2(O)c3ccccc3O[C@@]12c1ccccc1	x	x	x	x	13.3%[13.1 µM]	x	x
COc1ccc(OC)c(N=Cc2c(O)[nH]c(=O)[nH]c2=O)c1	x	2.1%	-1.2%	x	x	x	x
O=C(Cc1ccc(Cl)c(Cl)c1)N/N=C/c1cccnc1	0.5%	-2.4%	12µM*	x	x	5.36µM*	12µM*
C=CCNC(=S)NNC(=O)c1cccn(Cc2ccc(Cl)c(Cl)c2)c1=O	-7.6%	-1.3%	8.49µM*	-0.8%	-6.5%	8.49µM*	10.7µM*
C=CCN1CCc2cccc3c2C1Cc1ccc(O)c(O)c1-3 (stereo unspecified)	x	x	x	-14.2%	-26.8%	x	x
Cc1nc2c(C(=O)N3CCC4(CC3)OCCO4)cnn2c(C)c1Cc1cccc(Cl)c1	0.3%	0.3%	-3.8%	11.6%	8.7%	x	x
COc1cc(/C=C/c2[nH]c(=O)[nH]c(=O)c2[N+](=O)[O-])cc([N+](=O)[O-])c1O	x	-2.7%	u	x	x	-25.1%	u
CC(C)(O)C(=O)Nc1ccc([N+](=O)[O-])c(C(F)(F)F)c1	x	x	-4.8%	x	3.4%[21.7 µM]	x	x
C[C@@H](NC(=O)[C@@H](N)Cc1ccc(O)cc1)C(=O)NCC(=O)N(C)[C@@H](Cc1ccccc1)C(=O)NCCO	x	x	x	x	7.2%	x	x
Cc1cccc(C)c1NC(=S)Nc1ccc(Cl)c(Cl)c1	1.2%	-0.6%	21.3µM*	1.3%	3.1%	u	-14.4%
Clc1ccc(CNc2cnccn2)cc1Cl	x	-1.9%	6.75µM*	x	x	5.36µM*	9.53µM*
C[C@@H]1O[C@@H](O[C@@H]2[C@@H](O)[C@H](OCCc3ccc(O)c(O)c3)O[C@H](CO)[C@H]2OC(=O)/C=C/c2ccc(O)c(O)c2)[C@H](O)[C@H](O)[C@H]1O	x	x	1.69µM*	x	x	4.78µM*	4.78µM*
O=C(O)C[C@H]1OCC=C2CN3CC[C@]45c6ccccc6N[C@@H]4[C@H]1[C@H]2C[C@H]35	x	x	x	-0.4%[7.66 µM]	x	x	x
COc1ccc(C(=O)CSC#N)cc1OC	-4.7%	-1.3%	u	0.3%	4.6%	4.78µM*	12µM*

Assay outcomes from PubChem.
